# Shown are actives, neighbours in structure and some others; about 7.5% of the full set was active somewhere.
# NPC1 prom act – activates the NPC1 promoter | actives 2.4% (n = 320,000) | Huh7 NPC1 promoter luciferase reporter, 24 h | Potency, µM (doses to about 9.22 µM), without a hit: at the highest dose activation, hits mostly activators; also: % of control where 0% means no effect; nearly all actives have a fitted effect of over 60% in size
#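 Readout is luciferase luminescence, reflecting NPC1 promoter activation in stably transfected Huh7 cells after 24 h compound exposure at 37 °C in reduced-serum medium with 10% FBS.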
# SMN2 splice up – enhancers of SMN2 splice variant expression; HEK293 SMN2-luciferase splicing reporter, luminescence, 30-36 h; Potency, µM (highest dose often 46.1 µM), for inactives: top-dose activity change, positive = activation, hits mostly activators; actives 2.8% (n = 210,000); AID 1458; also: % of control where 0% means no effect; nearly all actives have a fitted effect of over 55% in size
#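 HEK293 cells carry an SMN2 minigene-luciferase reporter in which exon 7 inclusion puts luciferase in frame. Cells were seeded at 2000 cells/well, attached for 10-12 hours, then exposed to compounds for 30-36 hours at 37C before ONE-Glo luminescence.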
# Rab9 prom act – activates the Rab9 promoter; Huh7 Rab9 promoter-luciferase reporter, luminescence, 24 h; Potency, µM (titrated, usually from 9.22 µM), for inactives: at the top dose activation, negative = inhibition, usual class: activators; actives 2.8% (n = 320,000); also: % of control where 0% means no effect; nearly all actives have a fitted effect of over 60% in size
#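 Steps: seed 1500 Huh7 Rab9-luc cells per well, rest 2 h at 37 °C; add compound in DMSO; incubate 24 h; add luciferase reagent, 10 min ambient; read luminescence.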
# ELG1 genotox – genotoxicity induction in ELG1-luciferase HEK293T cells | HEK293T ELG1-luciferase reporter, luminescence, 16 h | Potency, µM (series often up to 46 µM), without a hit: top-dose activity change, positive = activation, usual class: activators | actives 1.3% (n = 330,000); also: % of control where 0% means no effect; nearly all actives have a fitted effect of over 60% in size
#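 Quantitative HTS format in 1536-well plates. HEK293T ELG1-luciferase reporter cells receive test compound and are incubated 16 hr at 37 °C, 5% CO2; ONE-Glo added, 30 min room temperature, then luminescence read.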
# FLuc counter – inhibits or activates purified firefly luciferase, miR-21 counter-screen | purified FLuc, Km substrates, luminescence inhibition | P08659 | actives 6.9% (n = 360,000) | Potency, µM (highest dose often 57.5 µM), inactives show at the highest dose activity change, negative = inhibition, usual class: inhibitors;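 also: plate controls were vehicle for no effect and reference inhibitor for full effect; nearly all actives have a fitted effect of over 55% in size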
# Target sequence (P08659 whole entry, looked up): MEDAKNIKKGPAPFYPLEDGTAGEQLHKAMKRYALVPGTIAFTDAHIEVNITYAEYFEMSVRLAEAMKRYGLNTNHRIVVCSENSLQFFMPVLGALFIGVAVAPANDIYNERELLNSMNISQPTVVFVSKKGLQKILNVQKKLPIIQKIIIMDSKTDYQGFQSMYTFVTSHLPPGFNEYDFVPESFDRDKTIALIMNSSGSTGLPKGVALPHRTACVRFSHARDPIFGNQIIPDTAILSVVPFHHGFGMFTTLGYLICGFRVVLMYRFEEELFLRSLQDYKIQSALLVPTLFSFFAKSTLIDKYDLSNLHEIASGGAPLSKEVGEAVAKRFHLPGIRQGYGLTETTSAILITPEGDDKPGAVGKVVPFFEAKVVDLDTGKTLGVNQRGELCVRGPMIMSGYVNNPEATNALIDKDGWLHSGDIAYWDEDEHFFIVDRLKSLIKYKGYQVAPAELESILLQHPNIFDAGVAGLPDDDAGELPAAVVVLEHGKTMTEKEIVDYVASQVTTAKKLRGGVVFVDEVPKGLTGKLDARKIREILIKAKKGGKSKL
#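 Purified P. pyralis luciferase, 10 nM final, with Km-level 10 uM D-luciferin and 10 uM ATP in 50 mM Tris acetate pH 7.5, 10 mM Mg acetate, 0.01% Tween-20, 0.05% BSA; 6-point qHTS titration about 60 µM downward; luminescence read.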
# Numbers without * were called inactive; ? = inconclusive; / = not tested or not shown. Calls follow the shape of the dose curve; as a rule, active = well fitted curve in the direction sought with a large enough effect; inconclusive = small, poorly fitted or top-dose-only effect, or another doubt; inactive = no such curve, though single readings can be large; an effect the other way counts as inactive or inconclusive. Potency is read from the fitted curve at half-maximal effect.
SMILES,NPC1 prom act,SMN2 splice up,Rab9 prom act,ELG1 genotox,FLuc counter
CCOC(=O)/C(C(C)=O)=C1/OC(=O)c2ccccc21,1.1%,6.2%,-2.3%,-4.9%,-1.2%
CC(C)(C)c1ccc(-c2nnc3sc(-c4ccccn4)nn23)cc1,27.6%,-14.2%,?,?,9.53µM*
COc1ccc(NC(=S)N2CCN(c3ncccn3)CC2)cc1,1.1%,14.0%,-7.1%,1.3%,-1.1%
O=C(Nc1ccccc1NC(=O)c1csnn1)c1csnn1,-2.9%,/,1.7%,3.0%,-1.6%
Cc1nc2ccc(Cc3ccc4nc(C)[nH]c4c3)cc2[nH]1,0.8%,-7.8%,-4.7%,-3.7%,?
Cc1cc(C(=O)CSc2nnnn2C)c(C)n1Cc1ccco1,2.82µM*,/,2.82µM*,?,13.5µM*
CCOc1ccc(OCC)c(NC(=O)c2cc3ccccn3n2)c1,/,/,/,/,-15.1%
O=C(O)c1ccccc1C(=O)Nc1ccc(Br)c2cccnc12,-0.9%,2.0%,2.9%,5.6%,23.9µM*
COc1ccccc1NC(=O)CCN1C(=O)C2CC=C(Cl)CC2C1=O (configuration not stated),0.3%,-14.5%,10.5%,-0.9%,5.7%
Clc1ccccc1N/N=C/c1ccc2c(c1)OCO2,2.82µM*,20µM*,2.82µM*,?,10.7µM*
COc1ccc(/C=C/C(=O)OCC(=O)N2CCCCCC2)c(OC)c1,-1.7%,/,-1.9%,1.0%,?
CCOC(=O)c1ccc(-c2ccc(C=O)o2)cc1,?,/,?,?,23.9µM*
CC(C)CN(CCNC(=O)c1cc(=O)[nH]c2ccc(S(=O)(=O)N3CCCCCC3)cc12)CC(C)C,/,/,/,/,0.2%
O=C(Nc1ccc2c(c1)OCCO2)C1CC(c2ccccc2Cl)=NO1 (configuration not stated),3.98µM*,/,3.98µM*,6.0%,19µM*
COc1ccc(NC(=O)c2ccc3c(c2)OCCO3)cc1OC,1.41µM*,/,2.24µM*,5.62µM*,2.69µM*
Cc1cc(/C=c2/sc3nc4ccccc4n3c2=O)c(C)n1-c1ccccn1,-32.5%,-84.4%,-28.0%,-2.8%,0.135µM*
COc1cccc(C(=O)NNC(=O)C(=O)Nc2ccc(C)cc2)c1,-1.8%,/,4.3%,3.6%,-17.8%
O=C(COc1ccc(F)cc1)c1c(O)cc(O)cc1O,?,/,?,?,8.49µM*
Cc1cc(C(=O)CN2C(=O)c3ccccc3S2(=O)=O)c(C)n1CC1CCCO1 (configuration not stated),-47.9%,-68.0%,-42.1%,-17.6%,7.57µM*
O=C(CCCOc1ccc(Cl)cc1Cl)Nc1ccccn1,1.9%,9.0%,-3.1%,?,16.9µM*
COc1cc(C(=O)NCCC(=O)NCCCN2CCCCC2C)cc(OC)c1OC (configuration not stated),1.2%,-6.6%,1.5%,-1.5%,1.7%
CCOc1ccc(/C=C/C(=O)CCC(=O)O)cc1,?,/,0.708µM*,?,1.07µM*
O=CN1CCN(C(=S)Nc2ccc(OC(F)F)cc2)CC1,-3.4%,/,1.3%,-0.3%,3.5%
Cc1ccc2oc(C(=O)N3CCN(Cc4ncccc4C)CC3)c(C)c2c1,-1.3%,/,2.1%,0.4%,-1.6%
COC(=O)Sc1nnc(-c2ccc(Br)cc2)o1,1.6%,-15.3%,0.6%,7.2%,19µM*
SMILES,NPC1 prom act,SMN2 splice up,Rab9 prom act,ELG1 genotox,FLuc counter
Cc1cccc(Nc2nnc(SCC(=O)Nc3cccnc3Cl)s2)c1,5.0%,-1.8%,10.9%,4.6%,6.01µM*
COCCCNC(=O)c1c(C)nn(-c2ccc(F)cc2)c1-n1cccc1,/,/,/,/,4.0%
COc1ccc(N=Cc2[nH]c3ccccc3c2O)cc1,8.5%,?,?,12.9%,2.13µM*
O=C(O)C1[C@H]2C(=O)N(C3CCCC3)C[C@]23C=C[C@H]1O3 (some centres not stated),0.8%,-1.5%,0.1%,-3.0%,-1.5%
COc1ccc(Oc2coc3cc(OC(=O)/C=C/c4ccccc4)ccc3c2=O)cc1,9.6%,2.6%,9.7%,7.0%,-1.5%
CCc1ccccc1Nc1nn2c(=O)c3ccc(C(=O)Nc4cc(C)cc(C)c4)cc3nc2s1,/,/,/,/,-2.0%
CC(=O)c1cccc(NC(=S)NC(=O)c2ccccc2)c1,?,?,2.24µM*,?,7.57µM*
COc1ccccc1C(=O)Nc1cccc(C(=O)c2ccccc2)c1,-2.4%,/,0.8%,2.3%,16.9µM*
COc1ccc(CN=C2NN=C(c3cccc(OC)c3)CS2)cc1,28.4%,28.2µM*,?,-7.2%,?
Clc1ccc(-c2ccn[nH]2)cc1,20.4%,-0.4%,13.1%,0.9%,?
Cc1ccc2c(c1)NC(=O)C(N1CCOCC1)(C(F)(F)F)O2 (configuration not stated),0.1%,-2.6%,-3.1%,-0.7%,4.3%
O=c1cc(O)c2sc3nc(C(F)(F)F)c4c(c3c2[nH]1)CCCCC4,0.9%,-12.7%,2.6%,3.9%,19µM*
Cc1ccc(/C=N/NC(=O)c2ccc(C(=O)N/N=C/c3ccc(C)s3)o2)s1,6.5%,0.8%,-1.3%,9.8%,?
COc1ccc(C(=O)N/N=C(/C)c2cccc(NC(=O)c3ccccc3F)c2)cc1,?,/,23.9%,6.0%,3.79µM*
CC(=O)c1ccc(OC(=O)COc2ccccc2)cc1,0.9%,/,0.0%,24.3%,21.3µM*
O=C(CSc1nc(-c2ccccc2)cc(=O)[nH]1)Nc1ccccn1,5.8%,1.4%,-7.3%,-0.6%,?
Cc1ccc(NC(=O)c2ccc(C(C)(C)C)cc2)cc1-n1cnnn1,-9.0%,/,-1.4%,0.0%,-1.9%
Cn1c(SCc2ccc(F)cc2)nnc1-c1cccs1,2.24µM*,?,3.98µM*,?,19µM*
Oc1ccc(-c2nnc(SCC3CCCCC3)o2)cc1,3.16µM*,?,2.82µM*,?,15.1µM*
Nc1nc(-c2ccccn2)nc(N)c1Cc1c(F)cccc1Cl,-41.9%,-42.2%,-22.7%,20.5%,26.9µM*
CCc1ccc(NC(=O)c2noc3c2CCCCC3)cc1,0.708µM*,10µM*,0.631µM*,?,2.13µM*
CCCn1cc(S(=O)(=O)c2ccc(C)c(C)c2)c(=O)c2cc(F)c(N3CCCCC3)cc21,/,/,/,/,-4.6%
C=CCOc1ccc(-c2n[nH]c(=S)o2)cc1,-1.1%,/,-2.1%,7.0%,23.9µM*
N#CC1=C(SCC(=O)Nc2nccs2)NC(=O)CC1c1ccccc1 (configuration not stated),17.0%,-1.6%,1.7%,?,-0.1%
COc1ccc(C(=O)NNc2ncnc3c2cnn3-c2ccc(C)cc2C)cc1,/,/,/,/,-10.9%
Cc1ccc(-n2nc(C)c(NC(=O)CCl)c2C)cc1C,-33.5%,-73.0%,-47.4%,-8.1%,?

# Source: PubChem BioAssay (National Center for Advancing Translational Sciences (NCATS))
